{
  "source": "paper PMC4336329",
  "about": "(PLoS ONE, 2015)",
  "note": "About 14,000 (4.5%) of roughly 310,000 compounds showed an effect of 50% or more. Effects have a minus sign here. This excerpt belongs to a sample that is enriched for strong results.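 Also: peak tail current of the secondary pulse compared with the same well before compound.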",
  "data": [
    {"molecular_target": "human ether-à-go-go-related gene (hERG) potassium channel (human, UniProt Q12809)", "sequence (Q12809 whole entry, looked up)": "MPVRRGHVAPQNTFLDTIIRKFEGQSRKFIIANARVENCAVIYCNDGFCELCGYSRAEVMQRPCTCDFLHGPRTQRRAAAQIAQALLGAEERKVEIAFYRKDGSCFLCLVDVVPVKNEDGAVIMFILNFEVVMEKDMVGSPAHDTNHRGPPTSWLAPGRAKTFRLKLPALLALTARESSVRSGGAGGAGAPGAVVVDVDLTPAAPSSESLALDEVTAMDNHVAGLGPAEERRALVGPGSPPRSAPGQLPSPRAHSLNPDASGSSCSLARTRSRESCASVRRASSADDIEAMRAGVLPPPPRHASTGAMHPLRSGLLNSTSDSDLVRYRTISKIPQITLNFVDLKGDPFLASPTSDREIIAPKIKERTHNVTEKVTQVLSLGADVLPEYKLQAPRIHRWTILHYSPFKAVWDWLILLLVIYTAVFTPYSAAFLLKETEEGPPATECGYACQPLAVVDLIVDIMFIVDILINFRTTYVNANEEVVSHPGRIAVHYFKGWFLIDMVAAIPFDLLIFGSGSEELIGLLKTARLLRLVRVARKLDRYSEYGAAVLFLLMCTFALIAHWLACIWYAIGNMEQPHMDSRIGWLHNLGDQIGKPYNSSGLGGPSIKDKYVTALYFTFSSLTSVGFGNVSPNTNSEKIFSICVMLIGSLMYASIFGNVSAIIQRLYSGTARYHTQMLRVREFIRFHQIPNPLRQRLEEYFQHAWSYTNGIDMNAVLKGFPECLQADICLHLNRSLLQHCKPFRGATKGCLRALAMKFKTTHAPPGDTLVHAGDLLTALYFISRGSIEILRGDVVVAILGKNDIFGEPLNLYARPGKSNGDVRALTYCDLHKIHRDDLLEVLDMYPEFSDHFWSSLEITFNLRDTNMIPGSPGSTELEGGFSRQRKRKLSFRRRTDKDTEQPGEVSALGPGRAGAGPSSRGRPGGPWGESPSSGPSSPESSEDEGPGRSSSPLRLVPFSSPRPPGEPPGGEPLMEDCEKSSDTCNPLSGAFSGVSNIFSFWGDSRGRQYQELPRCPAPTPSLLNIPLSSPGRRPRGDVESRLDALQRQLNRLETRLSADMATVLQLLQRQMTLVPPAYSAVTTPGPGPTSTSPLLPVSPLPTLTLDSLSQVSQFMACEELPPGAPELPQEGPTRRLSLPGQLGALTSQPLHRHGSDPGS", "assay": "primary screen, population patch clamp on CHO cells stably expressing hERG; higher = less effect of the substance", "units": {"hERG current change (%, negative = inhibition) at 10uM": "%"}, "values": [
      {"smiles": "Cn1c(SCC(=O)Nc2ccc(F)cc2)nc2c(c1=O)SCC2", "hERG current change (%, negative = inhibition) at 10uM": -6.44},
      {"smiles": "O=C(Cc1ccccc1)NC1CCN(C(=O)c2ccc([N+](=O)[O-])cc2)CC1", "hERG current change (%, negative = inhibition) at 10uM": -47.7},
      {"smiles": "O=c1cc(CO)occ1OCc1c(F)cccc1Cl", "hERG current change (%, negative = inhibition) at 10uM": 9.21},
      {"smiles": "COc1ccc(-c2cc3ccccc3[nH]2)cc1", "hERG current change (%, negative = inhibition) at 10uM": 7.8},
      {"smiles": "O=C(c1cccn2c(=O)c3ccccc3nc12)N1CCC2(CC1)OCCO2", "hERG current change (%, negative = inhibition) at 10uM": 5.98},
      {"smiles": "CCCCc1ccc(N=N/C(C(=O)Nc2ccc(NC(C)=O)cc2OC)=C(/C)O)cc1", "hERG current change (%, negative = inhibition) at 10uM": -50.2},
      {"smiles": "CCOC(=O)c1cnc2ccc(C(=O)OC)cc2c1NCCN1CCOCC1", "hERG current change (%, negative = inhibition) at 10uM": -30.2},
      {"smiles": "O=C(NCc1ccccc1)c1cc2ccccc2o1", "hERG current change (%, negative = inhibition) at 10uM": -4.68},
      {"smiles": "Cn1ncc(Oc2ccc([N+](=O)[O-])cc2)c(Cl)c1=O", "hERG current change (%, negative = inhibition) at 10uM": -71.2},
      {"smiles": "CCOC(=O)N1CCC(NC(=O)c2cccc3c2C(=O)N(Cc2cccnc2)C3)CC1", "hERG current change (%, negative = inhibition) at 10uM": -13.9},
      {"smiles": "C#Cc1ccc([C@@H]2C=C(C(=O)NC3CC3)O[C@H](OCC)[C@H]2CCCO)cc1", "hERG current change (%, negative = inhibition) at 10uM": -35.2},
      {"smiles": "Cc1ccc(OCc2cc(C(=O)N3CC4C[C@@H]5CC3C[C@H](C4)C5)no2)cc1C", "hERG current change (%, negative = inhibition) at 10uM": 15.7},
      {"smiles": "O=C(CN1CCN(c2ccc(Cl)cc2)CC1)c1ccccc1", "hERG current change (%, negative = inhibition) at 10uM": -6.33},
      {"smiles": "C=C1CCN(c2ccc(C(=O)NCc3ccc(OC)cc3)cc2[N+](=O)[O-])CC1", "hERG current change (%, negative = inhibition) at 10uM": -7.55},
      {"smiles": "CCCCCCn1c(N2CCCC2)nc2c1c(=O)n(C)c(=O)n2C", "hERG current change (%, negative = inhibition) at 10uM": -1.96},
      {"smiles": "COc1ccc(NC(=S)N(CCO)Cc2cc3c(C)cc(C)cc3[nH]c2=O)cc1", "hERG current change (%, negative = inhibition) at 10uM": -48.8},
      {"smiles": "CC(C)c1ccc(NC2CCCN(C(=O)c3n[nH]c4c3CCC4)C2)cc1", "note": "(centres unmarked)", "hERG current change (%, negative = inhibition) at 10uM": 5.38},
      {"smiles": "COc1cccc(C(=O)Nc2cccc(-c3nnc(-c4ccccc4)o3)c2)c1", "hERG current change (%, negative = inhibition) at 10uM": -4.18},
      {"smiles": "Cc1ccc(CNC(=O)C23CN(Cc4ccccc4)CC2C(c2cccc([N+](=O)[O-])c2)=NO3)cc1", "note": "(centres unmarked)", "hERG current change (%, negative = inhibition) at 10uM": -0.125},
      {"smiles": "C#CCN1C(=O)C(O)(CC(=O)/C=C/C=C/c2ccccc2)c2ccccc21", "note": "(centres unmarked)", "hERG current change (%, negative = inhibition) at 10uM": 21.6},
      {"smiles": "CS(=O)(=O)c1ccc(C(=O)NC2CCCCC2)cc1", "hERG current change (%, negative = inhibition) at 10uM": 12.1},
      {"smiles": "COc1ccc(NC(=O)CS(=O)CC(=O)NCC2OCCc3ccccc32)cc1", "note": "(centres unmarked)", "hERG current change (%, negative = inhibition) at 10uM": 16.2},
      {"smiles": "CCOC(=O)c1c(NC(=S)Nc2ccccc2)sc2c1CC(C)(C)SC2", "hERG current change (%, negative = inhibition) at 10uM": -3.74},
      {"smiles": "Cc1ccc(N=C2C(=S)N(c3ccc(C)cc3)C(=N)N2/N=C/c2ccc(Cl)cc2)cc1", "hERG current change (%, negative = inhibition) at 10uM": -6.29},
      {"smiles": "NC(=O)c1ccc(NC(=O)CSc2nnc(C3CCCCC3)n2N)cc1", "hERG current change (%, negative = inhibition) at 10uM": 18},
      {"smiles": "Clc1cccc(Cl)c1CSc1nnc(CN2CCOCC2)n1-c1ccccc1", "hERG current change (%, negative = inhibition) at 10uM": -28.9},
      {"smiles": "COc1ccc(NC(=O)CN2CCN(c3ccccc3)CC2)cc1", "hERG current change (%, negative = inhibition) at 10uM": 1.85},
      {"smiles": "CS(=O)(=O)c1ccc(-c2cccc(NC(=O)c3ccc(Br)o3)c2)nn1", "hERG current change (%, negative = inhibition) at 10uM": 3.74},
      {"smiles": "Cc1cc(F)ccc1S(=O)(=O)NCC(c1cccnc1)N1CCc2ccccc21", "note": "(centres unmarked)", "hERG current change (%, negative = inhibition) at 10uM": -1.61},
      {"smiles": "COc1nc(NCCO)nc(Nc2ccc([N+](=O)[O-])cc2)n1", "hERG current change (%, negative = inhibition) at 10uM": -40.2},
      {"smiles": "c1ccc(N2CCN(c3nc4cc5c(cc4s3)OCO5)CC2)cc1", "hERG current change (%, negative = inhibition) at 10uM": -11.2},
      {"smiles": "COc1ccc(-c2n[nH]c(=S)n2C2CCCCC2)cc1", "hERG current change (%, negative = inhibition) at 10uM": 20.2},
      {"smiles": "O=C(/C=C/Nc1ccc(S(=O)(=O)Nc2ncccn2)cc1)c1ccc2ccccc2c1", "hERG current change (%, negative = inhibition) at 10uM": 3.84},
      {"smiles": "Cc1cccc(OC(=O)Cn2c(C(F)(F)F)nc3ccccc32)c1", "hERG current change (%, negative = inhibition) at 10uM": 17.6},
      {"smiles": "O=C(N/C(=C/c1ccc(Br)cc1)C(=O)N1CCCC1)c1ccccc1F", "hERG current change (%, negative = inhibition) at 10uM": -71.5},
      {"smiles": "CN1CCN(CC(=O)Nc2ccc(S(=O)(=O)N(C)C)cc2)CC1.O=C(O)C(=O)O", "hERG current change (%, negative = inhibition) at 10uM": 6.74},
      {"smiles": "Cc1nc2c(C)cccc2c2c1COC2", "hERG current change (%, negative = inhibition) at 10uM": 7.98},
      {"smiles": "CC(C)Cc1ccc(C(C)C(=O)Nc2ccc(O)cc2)cc1", "note": "(centres unmarked)", "hERG current change (%, negative = inhibition) at 10uM": 11.3},
      {"smiles": "COc1ccccc1C(=O)Nc1ccnn1C1CCN(C(=O)c2ccoc2)CC1", "hERG current change (%, negative = inhibition) at 10uM": -47.4},
      {"smiles": "Cc1nc(Nc2ccccc2C(F)(F)F)sc1C(=O)N(C)C", "hERG current change (%, negative = inhibition) at 10uM": 21.7},
      {"smiles": "O=C(O)C(=O)O.O=C(c1ccccc1F)N1CCN(C2CCC(c3ccccc3)CC2)CC1", "note": "(centres unmarked)", "hERG current change (%, negative = inhibition) at 10uM": -60.5},
      {"smiles": "O=C(C(=O)N1CCCC1)c1c[nH]c2ccccc12", "hERG current change (%, negative = inhibition) at 10uM": 7.14},
      {"smiles": "CCOC(=O)C1CCN(C(=O)CN(c2cc(OC)ccc2OC)S(=O)(=O)c2ccccc2)CC1", "hERG current change (%, negative = inhibition) at 10uM": -2.73},
      {"smiles": "Cc1ccc(S(=O)(=O)NCc2ccccc2)cc1C(=O)N(C)CC(=O)Nc1c(Cl)cccc1Cl", "hERG current change (%, negative = inhibition) at 10uM": -30.4},
      {"smiles": "CN(C)CCOCCOc1ccc(Cl)cc1C(C)(C)C.O=C(O)C(=O)O", "hERG current change (%, negative = inhibition) at 10uM": -37.3},
      {"smiles": "CC(C(N)=O)N1CC(c2ccccc2)CC1=O", "note": "(centres unmarked)", "hERG current change (%, negative = inhibition) at 10uM": -4.86},
      {"smiles": "c1ccc(CCCN2CCOCC2)cc1", "hERG current change (%, negative = inhibition) at 10uM": 22.1},
      {"smiles": "CCCCN(C)C(=O)c1nc2ccccn2c1CN1CCC[C@H]1CO", "hERG current change (%, negative = inhibition) at 10uM": 3.21},
      {"smiles": "Clc1ccc(CNCCc2ccc3c(c2)OCO3)cc1.O=C(O)C(=O)O", "hERG current change (%, negative = inhibition) at 10uM": -56.1},
      {"smiles": "Fc1ccc(C(CCNCc2cccs2)c2ccco2)cc1", "note": "(centres unmarked)", "hERG current change (%, negative = inhibition) at 10uM": -66.8},
      {"smiles": "CCN(Cc1ccccc1)C(=O)CCc1nc(CN2CCN(C(=O)c3ccc([N+](=O)[O-])cc3)CC2)no1", "hERG current change (%, negative = inhibition) at 10uM": -64.2},
      {"smiles": "CC1CCC(C(C)C)C(OC(=O)CSc2nc(N)cc(=O)[nH]2)C1", "note": "(centres unmarked)", "hERG current change (%, negative = inhibition) at 10uM": 12.7},
      {"smiles": "COc1ccccc1-c1cc(C(=O)NCCCN2CCOCC2)no1", "hERG current change (%, negative = inhibition) at 10uM": -28},
      {"smiles": "O=C(CCc1nnc(-c2ccc3c(c2)OCO3)o1)N1CCC(c2ccc(F)cc2)C1", "note": "(centres unmarked)", "hERG current change (%, negative = inhibition) at 10uM": -56},
      {"smiles": "COC(=O)c1ccccc1NC(=S)NC(NC(=O)c1ccccc1[N+](=O)[O-])C(Cl)(Cl)Cl", "note": "(centres unmarked)", "hERG current change (%, negative = inhibition) at 10uM": -1.4},
      {"smiles": "CCCCN(C)C(=O)c1nc2ccccn2c1CN1CCN(c2ccccn2)CC1", "hERG current change (%, negative = inhibition) at 10uM": -7.16},
      {"smiles": "C[C@@H](C(=O)NC1CCN(Cc2ccccc2)CC1)N1C(=O)N2CCc3c([nH]c4ccccc34)[C@@]2(C)C1=O", "hERG current change (%, negative = inhibition) at 10uM": -77.8},
      {"smiles": "Cc1c(C(=O)N/N=C/c2ccc(N3CCOCC3)cc2)nc2ccccn12", "hERG current change (%, negative = inhibition) at 10uM": -1.87},
      {"smiles": "CCCCCC(=O)N1CCN(S(=O)(=O)c2ccc3c(c2)OCCO3)CC1", "hERG current change (%, negative = inhibition) at 10uM": -61}
    ]}
  ]
}
